PLK1 PBD block: qHTS for Inhibitors of PLK1-PDB (polo-like kinase 1 - polo-box domain): Primary Screen; Serine/threonine-protein kinase PLK1 (Homo sapiens), P53350; Plk1 PBD binding of FITC phosphopeptide, fluorescence polarization; Potency, µM, inactives show max response, negative = inhibition, most hits filed as inhibitors; 360,000 compounds, 2.8% hits; also: potency is read from the fitted curve at half-maximal effect; series mostly up to about 57 µM; % is scaled to controls: 0 for no effect and ±100 for the full control effect; nearly all actives have a fitted effect of over 65% in size
JMJD2A Tudor: qHTS Assay for Inhibitors of JMJD2A-Tudor Domain; Lysine-specific demethylase 4A (Homo sapiens), O75164; AlphaScreen JMJD2A-Tudor / H3K4me3 peptide binding; Potency, µM (highest dose often 114 µM), inactives show at the top dose activity change, negative = inhibition, most hits filed as inhibitors; 390,000 compounds, 4.4% hits; AID 504339, 2011; also: potency is read from the fitted curve at half-maximal effect; % is scaled to controls: 0 for no effect and ±100 for the full control effect; nearly all actives have a fitted effect of over 50% in size
HP1b binding inh: HTS for Inhibitors of HP1-beta Chromodomain Interactions with Methylated Histone Tails | Chromobox protein homolog 1 (Homo sapiens), P83916 | AlphaScreen HP1-beta / biotin-H3K9me3 peptide binding | Potency, µM (series often up to 114 µM), inactives show at the highest dose activity change, negative = inhibition, most hits filed as inhibitors | 390,000 compounds, 0.56% hits; also: potency is read from the fitted curve at half-maximal effect; nearly all actives have a fitted effect of over 70% in size
Target sequence (P83916 whole entry, looked up): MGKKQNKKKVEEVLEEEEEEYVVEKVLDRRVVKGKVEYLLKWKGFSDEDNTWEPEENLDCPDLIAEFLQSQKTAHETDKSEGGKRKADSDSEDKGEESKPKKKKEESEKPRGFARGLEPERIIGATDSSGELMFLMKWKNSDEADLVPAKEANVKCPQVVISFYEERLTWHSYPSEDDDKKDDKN
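Compound inhibition of the preformed complex between 50 nM HP1-beta and 50 nM biotinylated H3K9me3 peptide was read by AlphaScreen. Buffer was PBS pH 7.4 with 0.01% Tween-20. Incubations ran 30 min at room temperature, with 10 ug/mL donor/acceptor beads.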
G9a inh: qHTS Assay for Inhibitors of Histone Lysine Methyltransferase G9a. Potency, µM (highest dose often 102 µM), inactives show at the top dose activity, negative = inhibition, hits mostly inhibitors. AID 504332, 2011. Histone-lysine N-methyltransferase EHMT2 (Homo sapiens), Q96KQ7. G9a H3K9 monomethylation, AlphaScreen, 2 h. 350,000 compounds, 8.8% hits; also: potency is read from the fitted curve at half-maximal effect; % is scaled to controls: 0 for no effect and ±100 for the full control effect; nearly all actives have a fitted effect of over 75% in size
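Using a bead-based AlphaScreen, monomethylated H3K9 product from 2 h room-temperature reactions (G9a 20 nM, peptide 500 nM, SAM 20 uM) was detected with 0.5 ug/mL rabbit anti-H3K9me1 antibody.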
BAZ2B inh: qHTS Assay for Inhibitors of BAZ2B | Bromodomain adjacent to zinc finger domain protein 2B (Homo sapiens), Q9UIF8 | AlphaScreen BAZ2B-H3K14Ac peptide displacement | Potency, µM (highest dose often 114 µM), for inactives: top-dose activity change, negative = inhibition, hits mostly inhibitors | 360,000 compounds, 4.4% hits; also: potency is read from the fitted curve at half-maximal effect; % is scaled to controls: 0 for no effect and ±100 for the full control effect; nearly all actives have a fitted effect of over 60% in size
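AlphaScreen displacement of biotin-H3(5-23)K14Ac peptide (50 nM final) from BAZ2B (50 nM final) in PBS pH 7.4, 0.01% Tween-20; complex preformed 30 min RT, then compounds (top 110 uM) 30 min RT, beads 20 min dark.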
PI5P4Ka inh: qHTS for Inhibitors of phosphatidylinositol 5-phosphate 4-kinase (PI5P4K) | Phosphatidylinositol 5-phosphate 4-kinase type-2 alpha (Homo sapiens), P48426 | PI5P4Kalpha enzyme, ADP-Glo luminescence, 60 min; stronger effect = lower value | max response, % | 330,000 compounds, 1.2% hits | AID 652105, 2013; active = max response of -50% or lower; inconclusive = between -30% and -50%; inactive = -30% or higher; also: value at the top dose of about 77 µM; % is scaled to controls: 0 for no effect and ±100 for the full control effect
Target sequence (P48426 whole entry, looked up): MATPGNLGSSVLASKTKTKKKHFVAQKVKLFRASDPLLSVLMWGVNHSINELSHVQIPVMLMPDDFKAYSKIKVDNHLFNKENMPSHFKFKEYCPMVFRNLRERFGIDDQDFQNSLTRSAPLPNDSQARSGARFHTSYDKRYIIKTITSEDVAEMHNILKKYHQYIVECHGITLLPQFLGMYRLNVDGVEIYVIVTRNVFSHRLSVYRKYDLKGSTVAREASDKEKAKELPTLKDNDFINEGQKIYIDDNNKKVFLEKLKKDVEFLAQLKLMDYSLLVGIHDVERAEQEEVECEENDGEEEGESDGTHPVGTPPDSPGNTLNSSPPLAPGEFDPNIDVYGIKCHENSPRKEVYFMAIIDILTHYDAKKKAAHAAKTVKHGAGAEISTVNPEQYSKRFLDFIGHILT
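ADP-Glo luminescence end-point after a 60 min room-temperature kinase reaction. PI5P4Kalpha and substrate in HEPES pH 7.4 buffer with EGTA, 0.1% CHAPS and 5% DMSO; ATP at 5 microM final.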
Active calls of the source: *; ? = inconclusive; nt = no result shown; ! = not active in a repeat; [ ] = remark or other dose. A selection: hits, their analogues and other compounds. The true share with any hit is near 12%. Unless noted, calls follow the shape of the dose curve; as a rule, active = well fitted curve in the direction sought with a large enough effect; inconclusive = small, poorly fitted or top-dose-only effect, or another doubt; inactive = no such curve, though single readings can be large; an effect the other way counts as inactive or inconclusive.

SMILES	PLK1 PBD block	JMJD2A Tudor	HP1b binding inh	G9a inh	BAZ2B inh	PI5P4Ka inh
CNCc1ccc(OCc2ccccc2)c(OC)c1	-10.8%	0.0%[57.1 µM]	61.5%	?	8.0%	1.8
O=C(NC1c2ccccc2-c2ccccc21)c1ccccc1	26.7µM*	-17.5%	-2.1%	22.8%[59 µM]	-1.6%	-7.2
Clc1ccc2nc(CN3CCCc4ccccc43)cn2c1	-3.2%	50.1µM*	-37.8%	?	50.1µM*	nt
O=[N+]([O-])c1cccc(C(=S)N2CCN(c3ccccc3)CC2)c1	11.9µM*	-30.1%[57.1 µM]	?	8.91µM*	?	-16.9
CC(=O)Nc1ccc(NS(=O)(=O)c2ccc3[nH]c4c(c3c2)CCCCC4)cc1	nt	-9.7%	-26.5%	-32.5%[59 µM]	14.0%[57.1 µM]	nt
CCOc1ccc(CNC(=O)CN2N=C(c3ccccc3)CCC2=O)cc1OC	nt	?	19.4%	-0.3%[59 µM]	-2.0%	nt
CN1CCN(C(=O)C2CCCN(S(=O)(=O)c3ccccc3)C2)CC1 (stereo not drawn)	-9.5%	20µM*	-16.2%	nt	?	5.2
CCOC(=O)c1c(C)[nH]c(C(=O)OCC(=O)N(CC(C)C)c2c(N)n(Cc3ccccc3)c(=O)[nH]c2=O)c1C	21.8%	-21.2%	31.6%	15.8µM*	1.3%	-3.3
COc1cc(C2Nc3ccccc3NC3=C2C(=O)CC(C)(C)C3)cc(OC)c1OC(C)=O (stereo not drawn)	-22.1%	-19.9%	25.5%	50.1µM*	5.6%	-1.1
O=C(Nc1ccc(Cl)cc1Cl)c1cc(S(=O)(=O)N2CCc3ccccc32)ccc1F	nt	-17.1%	-3.1%	-5.1%[59 µM]	-3.5%	nt
CCOC(=O)c1c(NC(=O)CSc2cn(CCNC(=O)c3ccccc3OC)c3ccccc23)sc2c1CCC2	nt	-32.8%	32.8%	-6.2%[59 µM]	-19.8%	nt
CCc1[nH]c(=S)c(C#N)c2c1CCCC2	26.7µM*	14.1µM*	?	3.16µM*	-18.7%	-52.4*
COc1ccc(Cl)cc1NC(=O)C1CCN(c2ncnc3c2nc2n3CCCCC2)CC1	nt	-16.2%	26.3%	-30.5%[59 µM]	-17.5%	nt
CCOC(=O)c1c(NC(=O)COC(=O)CNC(=O)c2ccco2)sc(C)c1C	3.36µM*	39.8µM*	-16.3%	-5.1%[59 µM]	?	-26.4
O=C(NCCn1c(C(F)(F)F)nc2ccccc21)[C@H]1CCCN1c1nc(CN2CCCCC2)cs1	-8.8%	-12.2%	34.0%	-27.5%	0.8%	0.0
COc1ccc(CNC(=O)CSC(=S)N2CCCC2)cc1	-15.4%	-5.5%	36.2%	3.4%	-4.3%	1.9
Cc1ccc(OCCCC(=O)Nc2cc(Cl)ccc2-n2cncn2)cc1	-4.5%	-2.1%	26.2%	-0.9%[2.33 µM]	-3.3%	5.1
CCN(CCNC(=O)CC1Oc2ccccc2NC1=O)c1ccccc1 (stereo not drawn)	-8.5%	-26.2%	18.7%	79.4µM*	-24.5%	-1.3
COC(=O)c1c(-c2ccc(Cl)cc2)noc1N1CCN(c2cc(C)ccc2C)CC1	nt	-6.8%	16.6%[57 µM]	10.1%[59 µM]	-7.2%	nt
CS(=O)(=O)NCc1ccccc1Br	nt	nt	nt	3.3%[2.33 µM]	6.9%	nt
CCOC(=O)c1cn2ccc(C)cc2n1	26.7µM*	?	22.8%	10.6%[0.501 µM]	4.8%	-10.4
O=C(COC(=O)c1ccc(O)cc1)Nc1cc(S(=O)(=O)N2CCOCC2)ccc1Cl	-12.5%	-10.7%	16.9%	8.0%[12.7 µM]	0.0%	1.9
Oc1ccccc1C=Nc1cccc2ccccc12	-2.9%	-7.5%	28.5%	?	-27.2%	-0.1
Cc1cc(C(=O)Nc2nc(C)c(C(=O)N(C)C)s2)ccc1[N+](=O)[O-]	3.4%	-12.5%	18.3%	-3.6%[59 µM]	-5.5%	-1.6
Cc1ccc(OCC(O)CN2CCN(Cc3ccc4c(c3)OCO4)CC2)cc1C (stereo not drawn)	-1.9%	-20.7%	8.6%	-15.2%[59 µM]	?	-4.2
SMILES	PLK1 PBD block	JMJD2A Tudor	HP1b binding inh	G9a inh	BAZ2B inh	PI5P4Ka inh
CC1=CN2C(=N)/C(=C/c3ccco3)C(=O)N=C2S1	-4.0%	-11.5%	6.7%	-11.0%[59 µM]	-37.3%	?
COC(=O)c1ccc(-c2ccc(Cl)cc2)nc1C	-1.9%	145.7%	273.2%	140.1%[59 µM]	156.9%	-5.1
COC(=O)CCC/C=C1/SCC(NC(=O)c2ccccc2)C1=O (stereo not drawn)	?	-35.0%	-18.0%	44.7µM*	?	-26.8
CCOC(=O)[C@@H]1CSCCS(=O)(=O)N1	-7.7%	-9.4%	39.7%	nt	nt	-5.6
O=c1/c(=C\c2cccc(O)c2)sc2nc(-c3ccccc3)c(-c3ccccc3)n12	-0.8%	-27.2%	1.5%	?	5.62µM*	0.1
CC(C)c1ccc(Nc2n[nH]c(=S)s2)cc1	?	nt	nt	nt	nt	-65.3*
CCN(Cc1ccncc1)Cc1ccc(OC)c(OC)c1	1.0%	25.1µM*	?	nt	?	7.7
CCO/C(C)=C1\N=C(c2ccc(Cl)cc2)OC1=O	?	-18.9%	34.0%	44.7µM*	-5.9%[57.1 µM]	0.2
CC1CCC/C(=C\Nc2ccccc2C(=O)O)C1=O (stereo not drawn)	-3.6%	-26.1%	38.1%	44.7µM*	?	nt
CSc1ccc(CCNC(=O)CCn2c(=O)c3cccn3c3cccnc32)cc1	nt	-9.2%	9.5%	-0.7%[59 µM]	-0.9%	nt
CC1(C)C(=O)Nc2ccccc2N1C(=O)COC(=O)c1cccnc1	-12.6%	-25.8%	24.3%	?	-0.9%	?
COC(=O)C1=C(C)N(Cc2ccccc2)C(=NCCc2cccnc2)N[C@H]1c1ccccc1	-2.2%	?	4.9%	31.6µM*!	56.2µM*	-0.9
CCc1ccc(NC(=O)CN(CC(=O)Nc2ccc(CC)cc2)CC(C)O)cc1 (stereo not drawn)	26.7µM*	?	1.2%	-27.0%[2.33 µM]	-18.4%	19.3
Cc1csc(-c2nc3ccccc3n2C(C)c2nc3ccccc3[nH]2)c1 (stereo not drawn)	-12.4%	nt	nt	nt	nt	-3.4
CC(=O)Nc1ccc(C(=O)N2CCCc3ccccc32)cc1	-3.0%	4.1%	17.0%	67.0%	-22.4%	5.0
